TDP1 cell CPT = DT40-hTDP1 cell growth loss with CPT. AID 686979. Potency, µM (series often up to 46.2 µM), inactives show at the top dose activity change, negative = growth inhibition, actives largely listed as inhibitors. actives 12% (n = 420,000). chicken DT40 Tdp1-/-;hTDP1 cells + 20 nM CPT, ATP luminescence, 48 h; note: % is set by controls: 0 for no effect and ±100 for the full control effect; nearly all actives have a fitted effect of over 55% in size
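Chicken DT40 Tdp1-/- cells complemented with human TDP1, 400 cells/well, exposed to compounds plus 20 nM camptothecin for at least 48 h at 37 C; viability read as ATP content by CellTiter-Glo luminescence.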
HepG2 viability = HepG2 cytotoxicity, counter-screen for TGF-b inhibitors | HepG2 CAGA-GFP viability, ATP luminescence, 18 h | Potency, µM (titrated, usually from 46.1 µM), for inactives: at the top dose activity change, negative = cytotoxicity, actives largely listed as cytotoxic | actives 0.76% (n = 410,000)
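CellTiter-Glo luminescence gave cytotoxicity after 18 hours at 37 degrees C. The cells were HepG2 CAGA-GFP in 1% FBS DMEM, stimulated with 500 pg/mL TGF-beta after compound addition. %Activity was normalised to no-cell wells (complete cell-killing) and DMSO (no toxicity), and curves were fitted and classified.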
ATXN viability = viability counter-screen for ATXN expression inhibitors. S2 cells (HEK-293 line with an ATXN2-luciferase reporter) viability, CellTiter-Fluor protease fluorescence, 24 h. Potency, µM (top dose mostly 56.7 µM), most hits filed as cytotoxic. actives 0.49% (n = 400,000). AID 651635; note: nearly all actives have a fitted effect of over 40% in size
TGFb inhibitor = TGF-b pathway inhibition. actives 1.2% (n = 410,000). Potency, µM (titrated, usually from 46.1 µM), inactives show top-dose activity, negative = inhibition, usual class: inhibitors. HepG2 CAGA-GFP TGF-b/SMAD3 reporter, GFP fluorescence, 18 h; TGF-beta stimulated, 500 pg/mL final. AID 588855; note: % is set by controls: 0 for no effect and ±100 for the full control effect; nearly all actives have a fitted effect of over 65% in size
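Cell-based qHTS in HEPG2 carrying a CAGA-GFP Smad reporter; compounds added before 500 pg/mL final TGF-beta, 18 h incubation at 37 degrees C, GFP fluorescence quantified per cell by imaging cytometry.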
ATXN2 expr inh = inhibitors of ATXN2 expression; HEK-293 ATXN2-luciferase reporter, luminescence, 24 h; Potency, µM (highest dose often 57 µM), inactives show top-dose activity change, negative = inhibition, most hits filed as inhibitors; actives 0.72% (n = 360,000); note: % is set by controls: 0 for no effect and ±100 for the full control effect; nearly all actives have a fitted effect of over 55% in size
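ATXN2-luciferase reporter cells (luciferase flanked by upstream and downstream ATXN2 gene portions) were treated 24 h at 37 °C with compounds at up to 57 uM. SteadyGlo luminescence gave expression; GF-AFC fluorescence gave viability.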
DT40 TDP1 no CPT = qHTS for Inhibitors of human tyrosyl-DNA phosphodiesterase 1 (TDP1): qHTS in cells in absence of CPT. DT40 Tdp1-/- hTDP1 cells, no CPT, ATP luminescence, 48 h. Potency, µM (highest dose often 46.2 µM), inactives show top-dose activity change, negative = growth inhibition, most hits filed as inhibitors. actives 15% (n = 420,000); note: % is set by controls: 0 for no effect and ±100 for the full control effect; nearly all actives have a fitted effect of over 55% in size
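Compound effects on proliferation are scored in DT40 Tdp1-/-;hTDP1 cells in the absence of CPT. ATP levels (CellTiter-Glo luminescence) are recorded after a ≥48 hr, 37 °C incubation.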
* marks the source's active call; other numbers are inactive results; i = inactive; ? = inconclusive; / = not tested or not shown. Shown are actives, neighbours in structure and some others; about 17% of the full set was active somewhere. Calls come from the whole dose curve; as a rule, active = well fitted curve in the direction sought with a large enough effect; inconclusive = small, poorly fitted or top-dose-only effect, or another doubt; inactive = no such curve, though single readings can be large; an effect the other way counts as inactive or inconclusive. Potency is the fitted concentration of half-maximal effect.

SMILES	TDP1 cell CPT	HepG2 viability	ATXN viability	TGFb inhibitor	ATXN2 expr inh	DT40 TDP1 no CPT
Cn1c(Oc2ccc(Cl)cc2)c(C=O)c2ccccc21	?	-44%	i	?	-6%	26µM*
COc1ccc(OC)c(C(c2nnnn2C2CCCC2)N2CCN(c3ccccc3)CC2)c1 (stereo not drawn)	?	-10%	i	-3%	-36%	21µM*
Cc1cc2n(n1)CCCN2C(=O)Nc1ccc(C)c(Cl)c1	-3%	-20%	/	/	/	-21%
COc1cccc(C(=O)/C=C/c2ccc(OCC#N)c(OC)c2)c1	21µM*	-42%	/	?	?	13µM*
COc1ccc(OC)c(NC(=O)Cn2cc(C(=O)c3cccs3)c3ccccc32)c1	?	3%	/	-2%	/	18µM*
CC1(C(=O)NS(=O)(=O)c2ccc(Cl)cc2)CCN1C(=O)c1ccccc1CCc1ccccc1 (stereo not drawn)	2%	0%	i	12%	-1%	-20%
O=C([C@@H]1CC=C[C@@H]2CCN(C3CCCCC3)C(=O)[C@@H]21)N1CCOCC1	0%	8%	/	-4%	/	-9%
CCOc1ccc(CN2CCN(S(=O)(=O)c3ccc(NC(C)=O)cc3)CC2)cc1	?	-15%	i	-27%	-13%	15µM*
C(=C\c1ccccc1)/CN1CCN(C(c2ccccc2)c2nnnn2C2CCCCC2)CC1 (stereo not drawn)	?	-1%	i	-6%	10%	13µM*
Cc1ccc(NC(=O)[C@@H]2CCCN2S(=O)(=O)c2ccccc2C(F)(F)F)cc1S(=O)(=O)N1CCOCC1	?	-7%	i	1%	0%	-21%
CC(=O)c1cc(-c2ccc(F)cc2)n(CC(=O)NC2CCC(C)CC2)c1C (stereo not drawn)	?	-10%	/	0%	/	?
CCOc1ccc(CCN2C(=O)C(=O)N([C@@H](CC(C)C)CN3CCC[C@H]3CN3C(=O)C(=O)NC[C@@H]3Cc3ccccc3)C[C@@H]2Cc2ccc(O)cc2)cc1	?	/	?	/	0%	?
Cc1ccc2c(C(=O)CN3CCSCC3)c(C)[nH]c2c1	16µM*	-5%	i	7%	2%	?
COc1ccc(C)cc1NC(=O)C(NC(=O)c1cc(OC)c(OC)c(OC)c1)C(C)C (stereo not drawn)	-27%	-4%	i	-2%	-8%	-23%
Cc1ccc(NC(=S)NC(C)CCc2ccccc2)cc1C (stereo not drawn)	?	-8%	i	?	-24%	?
O=S1(=O)C[C@@H](N2CCCC2)[C@H](COCc2ccccc2)N1	-27%	7%	i	6%	6%	13%
O=S(=O)(Nc1ccc(-c2ccc(N3CCCCCC3)nn2)cc1)c1ccc(C(F)(F)F)cc1	12µM*	-12%	?	-28%	-9%	?
CCc1ccc(S(=O)(=O)/N=C2\C=C(NS(=O)(=O)c3ccccc3)C(=O)c3ccccc32)cc1	?	-60%	?	?	-21%	-27%
O=C(NCc1ccc(F)cc1)c1ccc(CS(=O)(=O)c2ccc(Cl)cc2)o1	?	-13%	/	?	/	16µM*
Cc1ccc(NC(=O)c2nc(SCc3ccccc3F)ncc2Cl)cc1	-14%	3%	/	1%	/	-7%
COc1ccc(CCNC(=O)COC(=O)CCC(=O)c2ccc(F)cc2)cc1OC	0%	-1%	i	-2%	-3%	-1%
Cn1c(=O)c2[nH]c(Cc3cccc4ccccc34)nc2n(C)c1=O	?	0%	i	23%	-28%	16µM*
O=C(NN=Cc1cc(Cl)ccc1[N+](=O)[O-])c1ccco1	3%	0%	i	-3%	9%	-4%
O=C(CCc1ccncc1)N1CCCC(Nc2ccc(F)c(F)c2)C1 (stereo not drawn)	-13%	-1%	i	-6%	/	?
CNS(=O)(=O)c1cccc2nsnc12	-12%	-4%	i	-5%	-19%	0.0073µM*
SMILES	TDP1 cell CPT	HepG2 viability	ATXN viability	TGFb inhibitor	ATXN2 expr inh	DT40 TDP1 no CPT
COc1ccc(-c2cc(OC(=O)c3cccc(Cl)c3)c3c(C)oc(C)c3c(=O)c2)cc1	26µM*	-1%	?	63%	-17%	?
CC(=O)Oc1ccc(/C(C)=N\N2CCN(Cc3ccc(Cl)cc3)CC2)cc1	?	-30%	i	?	-16%	-8%
CN(C)c1ccc(N2C(=NC(=O)c3ccccc3)SC3CS(=O)(=O)CC32)cc1 (stereo not drawn)	-17%	-12%	i	1%	13%	16%
CC(=O)Nc1ccc(/C(C)=N/Nc2nc(N3CCOCC3)nc(N3CCOCC3)n2)cc1	?	-4%	/	2%	-12%	15µM*
Cc1nn(C)c(C(=O)Nc2ccc(S(=O)(=O)NC34CC5CC(CC(C5)C3)C4)cc2)c1Br	21µM*	-1%	?	?	?	23µM*
COc1ccc(C(=O)Cn2c(C(C)=O)nc3ccccc32)cc1	15µM*	7%	/	?	?	7.3µM*
CN1N=C(C(=O)N2CCCC(C(=O)c3cccc(C(F)(F)F)c3)C2)CCC1=O (stereo not drawn)	6%	-6%	?	0%	18%	-6%
CC(C)Cn1c(-c2cccs2)nc2nc3ccccc3nc21	16µM*	-11%	i	13%	5%	15µM*
COc1cc(C2CC(=O)N(Cc3ccc(F)cc3)c3ccccc3S2)cc(OC)c1OC (stereo not drawn)	/	-30%	/	?	?	/
CCOc1ccc(N2C=Nc3ccc(OCC)cc3C2)cc1	21µM*	-46%	?	?	/	18µM*
O=C(Cc1ccccc1)NCCc1c[nH]c2ccccc12	-22%	-2%	i	21%	1%	0%
CC(=O)Nc1ccc(S(=O)(=O)NNC(=O)COc2ccc(Cl)cc2Cl)cc1	-13%	2%	i	-3%	-16%	8%
CCOC(=O)C1CCCN(CC(=O)Nc2c(C(=O)OC)[nH]c3ccc(C)cc23)C1 (stereo not drawn)	?	-20%	i	2%	-3%	23µM*
O=C1OC(c2ccc(F)cc2)CC1CN1CCOCC1 (stereo not drawn)	5.8µM*	3%	i	38%	0%	10µM*
CCOc1ccccc1NC(=S)NC(=O)C1CC1	?	-12%	i	-18%	-16%	?
CCc1c(O)nc(SCC(=O)N2CCc3cc(OC)c(OC)cc3[C@@H]2C)[nH]c1=O	6%	10%	i	0%	3%	-4%

Bioassay records: PubChem BioAssay, National Center for Advancing Translational Sciences (NCATS)
